Values joined by “and” are separate entries in the source; they are usually repeats but may differ in a detail not shown here. Equal values may be shown once. Records with an inconclusive call do not appear. Active and inactive are the calls of the source. Unless noted, the call rests on the fitted dose curve; in most records, active means well fitted curve in the direction sought with a large enough effect; inconclusive means small, poorly fitted or top-dose-only effect, or another doubt; inactive means no such curve, though single readings can be large; an effect the other way counts as inactive or inconclusive.
Columns and labels:
[1] = qHTS to identify inhibitors of the type 1 interferon - major histocompatibility complex class I in skeletal muscle: primary screen against the NCATS Mechanism Interrogation Plate v5.0 (MIPE) Libary (AID 1347411); further: nearly all actives have a fitted effect of over 65% in size; further: potency means the concentration at half of the fitted maximal effect
Method in brief: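 Seed engineered human myoblasts (HLA-B HiBit) in medium without dexamethasone containing 4 ng/ml IFN-beta; after 1 hr add compound titrations (top 46 uM final). Incubate 24 hrs at 37 C, lyse 10 min with HiBiT reagent, read luminescence.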

[2] = target: Protein phosphatase 1D (Homo sapiens) (UniProt O15297); test: RapidFire Mass Spectrometry qHTS Assay for Modulators of WT P53-Induced Phosphatase 1 (WIP1) (AID 1347424);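 further: amount of dephosphorylated VEPPL-S-QETFS peptide product formed by WIP1; series mostly up to about 63 µM; plate controls were DMSO wells for no effect and GSK830371 inhibitor control at 10 µM for full effect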
Chain of Protein phosphatase 1D (Homo sapiens) (O15297 whole entry, looked up): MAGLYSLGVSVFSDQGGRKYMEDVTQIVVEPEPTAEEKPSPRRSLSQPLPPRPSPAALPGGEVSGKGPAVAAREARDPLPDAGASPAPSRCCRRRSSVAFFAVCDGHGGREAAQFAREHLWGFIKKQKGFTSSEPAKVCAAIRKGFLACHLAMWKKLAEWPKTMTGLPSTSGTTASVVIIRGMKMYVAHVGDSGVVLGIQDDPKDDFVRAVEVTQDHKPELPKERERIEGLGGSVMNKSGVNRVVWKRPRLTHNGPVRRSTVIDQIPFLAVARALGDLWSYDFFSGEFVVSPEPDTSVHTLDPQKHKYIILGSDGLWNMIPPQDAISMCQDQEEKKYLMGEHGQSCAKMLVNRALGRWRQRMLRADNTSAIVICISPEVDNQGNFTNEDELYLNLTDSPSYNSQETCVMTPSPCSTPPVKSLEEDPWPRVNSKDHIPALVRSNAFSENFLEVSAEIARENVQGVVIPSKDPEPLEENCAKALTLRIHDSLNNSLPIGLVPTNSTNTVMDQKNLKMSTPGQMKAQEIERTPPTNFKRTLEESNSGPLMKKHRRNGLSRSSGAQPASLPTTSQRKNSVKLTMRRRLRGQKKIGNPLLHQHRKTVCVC
Method in brief: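 RapidFire mass spectrometry measured dephosphorylated peptide after 5 min room-temperature reaction of 2 uM VEPPL-pS-QETFS with 10 nM WIP1 (50 mM Tris-HCl pH 7.5, 30 mM MgCl2, 0.1 mM EGTA, BSA), following 1 hr compound preincubation; 1 uM isotope-labelled product standard.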

[3] = target: Protein phosphatase 1D (Homo sapiens) (UniProt O15297); test: Rhodamine-PBP qHTS Assay for Modulators of WT P53-Induced Phosphatase 1 (WIP1) (AID 1347425); further: % of control where 0% means no effect
Method in brief: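 5 nM WIP1 + 10 uM Rh-PBP, 50 mM Tris pH 7.5, 30 mM MgCl2, 1 mM TCEP, 0.1 mM EGTA, BSA; cpds pinned, 1 hr RT; + 10 uM phosphopeptide; fluorescence 1-min reads x 11 min; delta = f1 - f0.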

[4] = Primary qHTS for inhibitors of La Crosse Virus (LACV) - induced cell death in SH-SY5Y cells (AID 1508616);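 further: top concentration of the series differs between compounds; 0% = infected DMSO wells and 100% = uninfected DMSO wells; higher means more rescue of cells from virus-induced death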
Method in brief: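 SH-SY5Y, 6000 cells/well; cpd via pin tool in DMSO; LACV 0.01 MOI; 6 d 37C 5% CO2; ATPLite, 5 min RT; luminescence normalized to ±virus DMSO controls.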

[5] = target: Calcium and integrin-binding protein 1 (Homo sapiens) (UniProt Q99828); test: Primary qHTS for Identification of Calcium Integrin Binding Protein 1 (CIB1) Competitor (AID 1508620);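 further: GST tagged CIB1 binding a fluorescein labelled alphaIIb integrin peptide tracer; top concentration of the series differs between compounds; on the % scale 0 is the no-effect control and ±100 the full control effect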
Chain of Calcium and integrin-binding protein 1 (Homo sapiens) (Q99828 whole entry, looked up): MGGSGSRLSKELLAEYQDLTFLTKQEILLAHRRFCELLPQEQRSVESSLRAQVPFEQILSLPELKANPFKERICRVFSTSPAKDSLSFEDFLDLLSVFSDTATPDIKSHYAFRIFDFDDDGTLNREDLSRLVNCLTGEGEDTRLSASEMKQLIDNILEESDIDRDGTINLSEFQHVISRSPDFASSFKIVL
Method in brief: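 CIB1-GST (1 uM final) and compound incubated 15 min at room temperature before adding FITC-alphaIIb peptide tracer (100 nM final). Competition for binding read by fluorescence polarization (ex 480, em 540) after another 15 min at room temperature.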

[6] = A High-Content qHTS Against Drug Library for the Identification of Small Molecules that Inhibit DYT1 Early Onset Primary Dystonia-Associated Cell Pathology (AID 1645839; calls by dose curve; further: series mostly up to about 46 µM)
Method in brief: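 High-content imaging quantified EGFP-TorsinA mislocalization in HEK293-derived cells inducibly expressing DYT1 mutant torsinA, after 48 h exposure to compound given together with tetracycline induction. Cell count served as a toxicity channel alongside %pathology.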

[7] = target: Cytochrome P450 2D6 (Homo sapiens) (UniProt P10635); test: Cytochrome P450 family 2 subfamily D member 6 (CYP2D6) small molecule antagonists: luciferase biochemical (cell-free) qHTS assay (AID 1645840; active means well fitted curve in the direction sought with a large enough effect in the repeat runs; an effect the other way counts as inactive or inconclusive; further: nearly all actives have a fitted effect of over 55% in size; further: potency means the concentration at half of the fitted maximal effect)
Chain of Cytochrome P450 2D6 (Homo sapiens) (P10635 whole entry, looked up): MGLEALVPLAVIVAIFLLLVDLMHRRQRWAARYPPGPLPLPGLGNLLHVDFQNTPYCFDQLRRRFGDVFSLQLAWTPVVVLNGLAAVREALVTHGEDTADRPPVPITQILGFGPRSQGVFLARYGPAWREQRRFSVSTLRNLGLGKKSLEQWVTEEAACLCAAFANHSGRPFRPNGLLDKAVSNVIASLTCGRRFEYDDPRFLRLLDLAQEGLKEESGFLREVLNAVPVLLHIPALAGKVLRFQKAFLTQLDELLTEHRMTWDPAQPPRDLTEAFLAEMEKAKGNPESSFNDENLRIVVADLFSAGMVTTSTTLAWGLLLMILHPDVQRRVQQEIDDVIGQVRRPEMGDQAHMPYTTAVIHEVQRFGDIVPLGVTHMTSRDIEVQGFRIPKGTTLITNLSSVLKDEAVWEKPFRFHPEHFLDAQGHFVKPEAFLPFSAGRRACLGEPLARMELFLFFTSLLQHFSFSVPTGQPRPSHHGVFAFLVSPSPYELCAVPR
Method in brief: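 P450-Glo CYP2D6 system: proluciferin substrate converted by enzyme to luciferin, read by luminescence proportional to activity. Enzyme-substrate mix with compound 10 min at room temperature, then NADPH regeneration 1 h before detection reagent.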

[8] = target: Cytochrome P450 2C9 (Homo sapiens) (UniProt P11712); test: Cytochrome P450 family 2 subfamily C member 9 (CYP2C9) small molecule antagonists: luciferase biochemical (cell-free) qHTS assay (AID 1645842; active means well fitted curve in the direction sought with a large enough effect in the repeat runs; an effect the other way counts as inactive or inconclusive; further: nearly all actives have a fitted effect of over 55% in size; further: potency means the concentration at half of the fitted maximal effect)
Chain of Cytochrome P450 2C9 (Homo sapiens) (P11712 whole entry, looked up): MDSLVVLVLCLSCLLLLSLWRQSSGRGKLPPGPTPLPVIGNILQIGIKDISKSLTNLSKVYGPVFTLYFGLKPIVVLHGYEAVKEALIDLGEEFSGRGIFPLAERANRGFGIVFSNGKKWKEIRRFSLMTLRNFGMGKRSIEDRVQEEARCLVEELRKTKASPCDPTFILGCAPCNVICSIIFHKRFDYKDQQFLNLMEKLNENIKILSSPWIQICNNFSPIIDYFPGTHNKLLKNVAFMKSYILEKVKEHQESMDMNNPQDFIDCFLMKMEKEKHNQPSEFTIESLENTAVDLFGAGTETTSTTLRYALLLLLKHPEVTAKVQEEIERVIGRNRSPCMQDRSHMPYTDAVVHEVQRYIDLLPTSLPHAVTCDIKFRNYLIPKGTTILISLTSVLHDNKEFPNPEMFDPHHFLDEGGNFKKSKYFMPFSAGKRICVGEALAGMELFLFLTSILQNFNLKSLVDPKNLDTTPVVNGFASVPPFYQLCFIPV
Method in brief: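 P450-Glo CYP2C9 system: proluciferin substrate with enzyme in mix containing 0.4% BSA, 10 min at room temperature, then NADPH regeneration solution added and incubated 1 h at 37C. Detection reagent stopped reaction; luminescence read after 20 min as RLU.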

[9] = Primary qHTS for small molecule stabilizers of the endoplasmic reticulum resident proteome: Secreted ER Calcium Modulated Protein (SERCaMP) assay (AID 1508630); further: on the % scale 0 is the no-effect control and ±100 the full control effect
Method in brief: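 The SH-SY5Y reporter protocol was run at 3 concentrations up to 38.3 uM (primary) or 11 concentrations (follow-up): 16 h compound, 100 nM thapsigargin for 4 h, then extracellular luciferase luminescence.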

[10] = target: N-terminal Xaa-Pro-Lys N-methyltransferase 1 (Homo sapiens) (UniProt Q9BV86); test: Confirmatory qHTS for Inhibitors of N-terminal methyltransferase 1 (NTMT1): MTaseGlo Assay (AID 1645874);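 further: luminescence from SAH made as NTMT1 methylates SPKRIA peptide using SAM; series mostly up to about 100 µM; 0% = DMSO control and -100% = no-enzyme control; nearly all actives have a fitted effect of over 65% in size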
Chain of N-terminal Xaa-Pro-Lys N-methyltransferase 1 (Homo sapiens) (Q9BV86 whole entry, looked up): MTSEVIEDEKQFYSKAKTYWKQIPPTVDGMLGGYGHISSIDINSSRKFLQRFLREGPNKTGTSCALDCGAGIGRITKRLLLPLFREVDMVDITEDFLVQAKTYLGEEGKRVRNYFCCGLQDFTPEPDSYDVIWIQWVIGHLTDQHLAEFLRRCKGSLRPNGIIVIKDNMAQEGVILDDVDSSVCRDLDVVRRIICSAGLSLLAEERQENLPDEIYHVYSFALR
Method in brief: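 Enzyme mix (125 nM NTMT1, 100 uM SAM) + compound, 15 min RT; + 1 uM SPKRIA, 30 min RT, dark; MTase-Glo reagent 30 min, detection solution 30 min; luminescence. % inhibition vs no-enzyme/DMSO controls, 4-parameter Hill fit.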

[11] = Counterscreen qHTS for small molecule stabilizers of the endoplasmic reticulum resident proteome: GLuc-NoTag assay (AID 1508627);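 further: series mostly up to about 76 µM; 0% = thapsigargin alone and -100% = DMSO vehicle control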
Method in brief: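 Counterscreen line: SH-SY5Y-GLuc-NoTag cells, treated with compound 19 hr before a 4 hr, 100 nM thapsigargin calcium depletion. Secreted Gaussia luciferase in the medium was measured by luminescence after coelenterazine was added (0.07x final), with cells unlysed.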

[12] = Confirmatory qHTS for small molecule stabilizers of the endoplasmic reticulum resident proteome: Secreted ER Calcium Modulated Protein (SERCaMP) assay (AID 1508628); further: series mostly up to about 76 µM; on the % scale 0 is the no-effect control and ±100 the full control effect; nearly all actives have a fitted effect of over 40% in size
Method in brief: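 Reporter secretion upon ER calcium depletion (100 nM thapsigargin, 4 h, 37C) is measured as medium luminescence with coelenterazine, after 16 h compound pretreatment of SH-SY5Y-GLuc-SERCaMP cells; primary at three concentrations up to 38.3 uM, follow-up at 11 (up to 76.6 uM).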

[13] = Cell Viability qHTS for small molecule stabilizers of the endoplasmic reticulum resident proteome (AID 1508629); details: cell viability counter-screen, 100 nM thapsigargin for final 4 h;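 further: human SH-SY5Y neuroblastoma cells carrying the GLuc-SERCaMP reporter; compound exposure about 46 h in total before the viability read; on the % scale 0 is the no-effect control and ±100 the full control effect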

O=C(NCC1CN(c2ccc(N3CCOCC3=O)cc2)C(=O)O1)c1ccc(Cl)s1 (stereo unspecified)
inactive: Potency [1] | outcome [2] | outcome [3] | Potency [4] | outcome [5] | Potency [6] | Potency [7]
active: Potency [8] 8.71 µM and 3.79 µM

NCCCC(O)(P(=O)(O)O)P(=O)(O)O
inactive: Potency [1] | outcome [2] | outcome [3] | Potency [4] | outcome [5] | Potency [6]

CC(C)Cn1cnc2c(N)nc3ccccc3c21
inactive: Potency [1] | outcome [2] | outcome [3] | Potency [4] | outcome [5] | Potency [9] | Potency [6] | Potency [8]

Nc1nc(=S)c2[nH]cnc2[nH]1
inactive: Potency [1] | outcome [2] | outcome [3] | Potency [4] | outcome [5] | Potency [9] | Potency [7] | Potency [10]
active: Potency [8] 15.5 µM

COCCCOc1cc(C[C@@H](C[C@H](N)[C@@H](O)C[C@H](C(=O)NCC(C)(C)C(N)=O)C(C)C)C(C)C)ccc1OC
inactive: Potency [1] | outcome [2] | outcome [3] | Potency [4] | outcome [5] | Potency [9] | Potency [6] | Potency [7] | Potency [8]

CN(Cc1cc(Br)cc(Br)c1N)C1CCCCC1
active: Potency [7] 0.0195 µM
inactive: Potency [1] | outcome [2] | outcome [3] | outcome [5] | Potency [9] | Potency [6]

C[C@@H](CN1CC(=O)NC(=O)C1)N1CC(=O)NC(=O)C1
inactive: Potency [1] | outcome [2] | outcome [3] | outcome [5] | Potency [9] | Potency [6] | Potency [7] | Potency [8]

CC(C(=O)O)c1ccc2c(c1)CC(=O)c1ccccc1S2 (stereo unspecified)
inactive: Potency [1] | outcome [2] | outcome [3] | Potency [4] | outcome [5] | Potency [9] | Potency [6] | Potency [8]

Cn1nnc2c(C(N)=O)ncn2c1=O
inactive: Potency [1] | outcome [2] | outcome [3] | Potency [4] | outcome [5] | Potency [9] | Potency [6] | Potency [7] | Potency [8]

CNC(=O)c1cc(Oc2ccc(NC(=O)Nc3ccc(Cl)c(C(F)(F)F)c3)cc2)ccn1
inactive: outcome [2] | outcome [3] | Potency [4] | outcome [5] | Potency [9]
active: Potency [1] 16.5 µM | Potency [8] 19.5 µM

Cc1oc(=O)oc1CN1CCN(c2cc3c(cc2F)c(=O)c(C(=O)O)c2n3C(C)S2)CC1 (stereo unspecified)
inactive: Potency [1] | outcome [2] | outcome [3] | Potency [4] | outcome [5] | Potency [9] | Potency [6] | Potency [7] | Potency [8]

O=C(O)CSCC(=O)NC1CCSC1=O (stereo unspecified)
inactive: Potency [1] | outcome [2] | outcome [3] | outcome [5] | Potency [6] | Potency [7] | Potency [8]

S=P(N1CC1)(N1CC1)N1CC1
active: Potency [7] 53 µM | Potency [8] 36.4 µM
inactive: Potency [1] | outcome [2] | Potency [4] | outcome [5] | outcome [11] | Potency [12] | max response [13] 22.2% | Potency [6]

COc1cc([C@@H]2c3cc4c(cc3[C@H](O)[C@H]3COC(=O)[C@H]23)OCO4)cc(OC)c1OC
active: Potency [8] 1.55 µM
inactive: outcome [2] | outcome [3] | Potency [4] | outcome [5] | Potency [9] | Potency [6] | Potency [7]

NC(N)=NC(N)=NCCc1ccccc1
active: Potency [7] 6.17 µM
inactive: Potency [1] | outcome [2] | outcome [3] | outcome [5] | Potency [6]

CCOC(=O)c1ccc(OC(=O)CCCCCN=C(N)N)cc1
active: Potency [7] 0.0977 µM
inactive: Potency [1] | outcome [2] | outcome [3] | outcome [5] | Potency [9] | Potency [6] | Potency [8]

CCOC(=O)[C@H](CCc1ccccc1)N[C@H]1CCc2ccccc2N(CC(=O)O)C1=O
active: Potency [8] 4.9 µM
inactive: Potency [1] | outcome [2] | outcome [3] | outcome [5] | Potency [9]

CC(C)OC(=O)OCOP(=O)(CO[C@H](C)Cn1cnc2c(N)ncnc21)OCOC(=O)OC(C)C
inactive: outcome [2] | outcome [3] | Potency [4] | outcome [5] | Potency [9] | Potency [6] | Potency [7] | Potency [8]

— PubChem BioAssay (NCATS)
